High-throughput results from PubChem.
Shown are actives, neighbours in structure and some others; about 1.3% of the full set was active somewhere.
LRH-1 inv ag: suppresses constitutive activity of human LRH-1. hit rate 0.13% among 360,000. O00482. inhibition, % at 3.6 µM. HEK293T StAR-luciferase reporter, LRH-1 transfected, 24 h;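 active = inhibition above the mean inhibition of all tested compounds plus 3 SD, cut at about 73% in these data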;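 note: 0% = DMSO wells and 100% = reporter-only cells lacking LRH-1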
NR2F2 inh: NR2F2 (human) inhibition, primary screen | inhibition, % at 8.6 µM | hit rate 0.7% among 370,000 | HEK293T NGFI-A luciferase reporter, luminescence;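 active = inhibition above a per-plate cutoff, mean inhibition of test wells between control levels plus 3 SD, cut at about 38% in these data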;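 note: cells cotransfected with COUP-TFII expression vector driving the NGFI-A reporter; 0% = median of COUP-TF2 test wells and 100% = reporter-only cells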
SRC2 inh: human SRC2 (NCOA2) inhibition | AID 651957 | inhibition, % at 9 µM | hit rate 0.17% among 370,000 | HEK293 GAL4-SRC2 luciferase reporter, luminescence | Q15596;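 active = inhibition above the mean inhibition of all tested compounds plus 3 SD, set per campaign, cut at about 52% in these data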;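 note: 0% = DMSO treated cells and 100% = cells given Gossypol at 36 µM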
NCOA1 inh: human NCOA1 inhibition. Q15788. HEK293 GAL4-SRC1 luciferase reporter, luminescence. inhibition, % at 3.6 µM. hit rate 0.12% among 360,000;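 active = inhibition above the campaign mean plus 3 SD, with each screening campaign given its own cutoff, cut at about 60% in these data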;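 note: 0% = DMSO treated cells and 100% = gossypol at 36 µM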
Gli-Sufu block: Gli-Sufu pathway antagonism. AID 588413. inhibition, % at 5 µM. Sufu-KO-LIGHT fibroblasts, Gli luciferase reporter luminescence. hit rate 0.74% among 340,000;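 active = inhibition above about 55%, limit read from the data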;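 note: 0% = DMSO-treated cells and 100% = wells with medium but no cells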
NCOA3 inh: human NCOA3 inhibition | inhibition, % at 3.6 µM | HEK293 GAL4-SRC3 luciferase reporter, luminescence | hit rate 0.17% among 360,000 | Q9Y6Q9;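 active = inhibition above a per-campaign cutoff, the mean of all compounds plus 3 SD, cut at about 60% in these data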;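 note: 0% = DMSO-treated cells and 100% = gossypol-treated cells at 36 µM; higher means less SRC3-driven luciferase light from the GAL4 reporter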
Gal4-VP16 ctr: VP16 inhibition counter-screen for COUP-TFII | shares compounds with NR2F2 inh | HEK293 Gal4-VP16 luciferase reporter, luminescence | inhibition, % at 8.5 µM | hit rate 25% among 2,500 | AID 687007; in the data active = inhibition above about 13%
COUP-TFII conf: COUP-TFII (NR2F2) inhibition, confirmation assay | inhibition, % at 8.5 µM | shares compounds with NR2F2 inh | hit rate 45% among 2,500 | AID 687008 | HEK293 NGFI-A luciferase reporter, luminescence;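 active = mean inhibition over three repeats above a set limit taken from the earlier primary screen, cut at about 38% in these data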;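 note: 100% = cells given the luciferase reporter alone without the COUP-TF2 vector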
Numbers without * were called inactive; . = no result shown.

SMILES	LRH-1 inv ag	NR2F2 inh	SRC2 inh	NCOA1 inh	Gli-Sufu block	NCOA3 inh	Gal4-VP16 ctr	COUP-TFII conf
Cc1cc(C(=O)CSc2nc3ccccc3[nH]2)c(C)n1CC1CCCO1 (stereo unspecified)	46	80*	63*	48	43	73*	34*	88*
O=C(Nc1ccc(F)cc1)Nc1c(-c2ccc(C(F)(F)F)cc2)nc2ncccn12	.	-6	-20	.	.	.	.	.
Cc1ccc(NC(=O)Cc2n[nH]c(=O)c3ccccc23)cc1S(=O)(=O)N1CCCCCC1	-6	38*	23	-3	41	-7	-2	17
CN(C)c1ccc(CCc2ccc(N)cc2)cc1	10	59*	45	-4	16	15	40*	19
COCc1cc(N2CCN(C(=O)OC(C)(C)C)C[C@@H]2C)ccc1N1CCN(Cc2ccccc2)[C@@H](C)C1	.	37*	-3	.	.	.	5	16
Nc1ccc(Oc2ccccc2-c2ccccc2)cc1	48	78*	83*	44	20	58	77*	73*
CN(C)C(=O)c1cccc(-c2cnc3c(NC=O)cc(-c4cccc(C(F)(F)F)c4)cn23)c1	5	46*	0	10	.	-2	0	-19
Cn1c(=O)cc(OCCCC(=O)Nc2cc(C(F)(F)F)ccn2)c2ccccc21	.	71*	.	.	.	.	16*	28
CC(=O)c1c(C)[nH]c(C(=O)OCC(=O)Nc2ccc(Cl)c(S(=O)(=O)N(C)C)c2)c1C	19	45*	14	10	19	19	-3	14
CCOc1ccc(-n2c(-c3ccc(OC)cc3)c[n+]3c2CCCCC3)cc1	84*	83*	-5	30	87*	46	20*	72*
C=C1C(=O)C23C(O)C1CCC2C12CCCC(C)(COC(C)=O)C1C(O)C3(O)OC2 (stereo unspecified)	77*	48*	20	77*	16	74*	77*	52*
CC(O)[C@H]1CN=C(N)N1CCCCC1CCCCC1 (stereo partly specified)	-11	-15	-10	0	7	-5	.	.
COC(=O)c1cnn(-c2ccc(F)cc2F)c1/C=N/NC(=S)Nc1ccccc1	.	48*	.	.	.	.	-8	10
O=C(NCCN1C(=O)C2C3C=CC(C3)C2C1=O)c1cc(Cl)cc(Cl)c1 (stereo unspecified)	.	-10	2	.	.	.	.	.
O=C(CCc1ccc(S(=O)(=O)N2CCOCC2)cc1)Nc1nc(COc2ccccc2)cs1	14	39*	12	5	18	11	-2	18
Fc1ccc(C2=CC(c3ccc(Br)o3)n3ncnc3N2)cc1 (stereo unspecified)	5	.	.	-8	13	1	.	.
CC1(c2nnnn2C2CCCCC2)CCCC(=O)N1CCc1ccc(O)cc1 (stereo unspecified)	.	-12	-6	.	.	.	.	.
CCCCN1CN2Cc3ccc(C)cc3C2CS1(=O)=O (stereo unspecified)	.	-6	1	.	.	.	.	.
CNC(=O)C[C@H]1CC[C@H]2[C@@H](COc3ccc(NC(=O)Nc4ccccc4)cc3C(=O)N2C)O1	.	4	2	.	.	.	.	.
COc1ccc(NC(=O)Cn2c(C)cc(=O)c3ccccc32)cc1	42	55*	16	3	46	21	0	26
CC1(C)CC(=O)C=C(N2CCNCC2)C1	2	9	-21	12	-1	10	.	.
O=C(c1ccco1)N1CCN(c2ncnc3c2[nH]c2ccc(Br)cc23)CC1	8	10	-5	0	-6	-27	.	.
O=C(NCCc1c[nH]c2ccccc12)C(=O)NCC(c1cccnc1)N1CCN(c2ccccc2)CC1 (stereo unspecified)	28	67*	28	16	13	21	0	34
O=C(Cc1ccccc1)Nc1ccccc1N1CCOCC1	5	-8	15	3	8	8	.	.
O=C(CN1CCN(Cc2ccc(Cl)cc2)C1=O)NCCCN1CCN(c2ccc(F)cc2)CC1	24	56*	15	9	17	31	1	13
SMILES	LRH-1 inv ag	NR2F2 inh	SRC2 inh	NCOA1 inh	Gli-Sufu block	NCOA3 inh	Gal4-VP16 ctr	COUP-TFII conf
CC1(C)CC2CC(C)(CN2S(=O)(=O)c2ccc(C(=O)Nc3cc(S(=O)(=O)N4CCOCC4)ccc3Cl)cc2)C1 (stereo unspecified)	4	36	21	22	3	21	.	.
CCOc1ccccc1NC(=O)c1ccc(CN2CCc3ccccc3C2)cc1	37	9	0	1	-40	-14	.	.
O=C(COC(=O)c1ccccc1O)NC(c1ccccc1)c1ccccc1	11	41*	-12	-1	-8	-1	-1	-2
COc1ccc(OCCNC(=O)c2ccc3nc(C)c(N(C)C(=O)CCc4ccccc4)n3c2)cc1	-1	85*	45	13	.	1	-15	3
C#CCN(C[C@@H]1[C@@H](OC(=O)NC2CCCC2)[C@@H](OC(=O)NC2CCCC2)Cn2c(=O)ccc(=O)n21)S(=O)(=O)c1ccc(C)cc1	26	34	-30	-6	.	-30	.	.
Cc1cccc(NC(=O)N2CCC(N(C)CCC(C)C)CC2)c1	.	1	11	.	.	.	.	.
CCN1/C(=C/c2cccc[n+]2C)Sc2ccc(OC)cc21	38	77*	22	24	77*	30	-4	46*
CN1C(=O)C2(C(C#N)=C(N)N(c3cc(Cl)cc(Cl)c3)C3=C2C(=O)CCC3)c2ccccc21 (stereo unspecified)	9	43*	7	6	8	33	-16	26
COc1ccc(S(=O)(=O)N2CCN(CCOc3ccc(Br)cc3)CC2)cc1OC	7	60*	31	16	6	7	-13	27
CCN(CC)c1ccc(S(=O)(=O)Nc2cc(Cl)ccc2Cl)cc1NC(=S)NC(=O)C1CCCC1	-4	14	11	5	11	7	.	.
C=C1C(=O)O[C@@H]2C[C@@H](C)[C@@H]3C=CC(=O)[C@@]3(C)[C@@H](OC(C)=O)[C@H]12	.	86*	83*	.	96*	.	94*	105*
COCCCNC(=O)c1nnn2c1nc(N)c1cc(Cl)ccc12	.	-16	-37	.	.	.	.	.
O=C(Nc1ccc(C(=O)OC2CCCCC2)cc1)c1ccncc1	18	53*	10	-9	3	12	-8	13
CC1C/C(=C\c2cccnc2)C(=O)/C(=C/c2cccnc2)C1 (stereo unspecified)	56	96*	80*	-199	-6	11	91*	105*
O=S1(=O)c2ccc(Br)cc2OC[C@H](Cc2ccccc2)N1Cc1cn(Cc2ccc(F)cc2)nn1	.	-1	-5	.	.	.	.	.
CN(Cc1ccc2c(c1)CCCN2C)C(=O)[C@@H](Cc1ccccc1)NC(=O)[C@H]1O[C@@H](n2ccc(=O)[nH]c2=O)[C@H](O)[C@@H]1O	.	-1	-8	.	.	.	.	.
CCOC(=O)C1CCN(CC(=O)Nc2c(C(=O)OC)[nH]c3ccc(Cl)cc23)CC1	21	41*	11	2	-7	22	4	32
N=c1n(CCN2CCOCC2)c2ccccc2n1CC(O)COc1ccccc1 (stereo unspecified)	11	-26	-13	13	32	9	.	.
COC(=O)C1CN(Cc2cn(Cc3ccc(Cl)cc3)nn2)CCS(=O)(=O)N1Cc1ccc(Cl)cc1 (stereo unspecified)	.	38*	15	.	.	.	-4	3
COC(=O)[C@H](C(C)C)N1Cc2nnn(CC3CCCCC3)c2-c2ccccc2S1(=O)=O	.	1	-10	.	.	.	.	.
